Publication PMC4336329 (PLoS ONE, 2015)
About 14,000 (4.5%) of roughly 310,000 compounds showed an effect of 50% or more. Effects have a minus sign here. Only a selection was taken, and strong results are over-represented in it overall.

Molecular target: human ether-à-go-go-related gene (hERG) potassium channel (human, UniProt Q12809)
Assay: primary screen, population patch clamp on CHO cells stably expressing hERG; higher = less effect of the substance
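Also: peak tail current of the secondary pulse compared with the same well before compound.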

human ether-à-go-go-related gene (hERG) potassium channel, sequence (Q12809 whole entry, looked up): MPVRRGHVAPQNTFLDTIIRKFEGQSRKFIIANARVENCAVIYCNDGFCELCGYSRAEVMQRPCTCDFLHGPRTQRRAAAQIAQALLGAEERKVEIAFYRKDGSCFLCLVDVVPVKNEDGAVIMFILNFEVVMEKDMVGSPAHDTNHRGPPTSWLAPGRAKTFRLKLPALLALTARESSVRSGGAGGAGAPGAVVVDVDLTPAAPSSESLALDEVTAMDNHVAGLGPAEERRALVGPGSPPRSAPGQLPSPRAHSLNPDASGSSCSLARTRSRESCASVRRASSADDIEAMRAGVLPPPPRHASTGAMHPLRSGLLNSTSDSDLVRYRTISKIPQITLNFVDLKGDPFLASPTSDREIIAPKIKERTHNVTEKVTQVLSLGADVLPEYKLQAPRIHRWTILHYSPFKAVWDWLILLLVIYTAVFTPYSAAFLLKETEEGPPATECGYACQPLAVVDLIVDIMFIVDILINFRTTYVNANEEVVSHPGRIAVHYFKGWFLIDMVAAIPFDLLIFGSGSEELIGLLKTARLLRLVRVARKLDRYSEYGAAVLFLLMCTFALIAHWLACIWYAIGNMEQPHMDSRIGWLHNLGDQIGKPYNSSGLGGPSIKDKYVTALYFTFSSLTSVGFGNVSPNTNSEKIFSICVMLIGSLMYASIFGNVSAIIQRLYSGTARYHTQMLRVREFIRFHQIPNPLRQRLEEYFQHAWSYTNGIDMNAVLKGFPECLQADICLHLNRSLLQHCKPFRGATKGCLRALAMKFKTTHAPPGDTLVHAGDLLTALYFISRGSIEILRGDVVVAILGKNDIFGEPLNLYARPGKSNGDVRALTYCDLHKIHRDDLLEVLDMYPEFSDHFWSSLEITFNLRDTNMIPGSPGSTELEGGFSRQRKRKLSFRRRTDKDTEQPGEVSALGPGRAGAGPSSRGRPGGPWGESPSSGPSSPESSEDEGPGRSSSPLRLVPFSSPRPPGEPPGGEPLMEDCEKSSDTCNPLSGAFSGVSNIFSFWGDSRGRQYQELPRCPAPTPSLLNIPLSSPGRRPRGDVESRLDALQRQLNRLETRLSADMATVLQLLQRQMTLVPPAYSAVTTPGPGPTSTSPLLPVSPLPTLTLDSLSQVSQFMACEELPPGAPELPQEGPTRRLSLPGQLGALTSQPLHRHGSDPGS

SMILES	hERG current change (%, negative = inhibition) at 10uM [%]
O=C(NCCCN1CCCC1=O)c1ccc(OC(F)(F)F)cc1	-0.372
COc1ccc(CN2C(=O)c3ccccc3C2=O)cc1C(=O)Nc1ccccc1N1CCOCC1	-10.7
COc1ccc(/C(N)=N/OC(=O)c2ccc([N+](=O)[O-])c(C)c2)cc1OC	-16.5
CCOc1cccc2sc(N(CCCN(C)C)C(=O)c3ccc(S(=O)(=O)N(C)CC4CCCO4)cc3)nc12.Cl (stereo not drawn)	-77.4
O=S(=O)(NCC(c1ccccc1)N1CCNCC1)c1ccc(Cl)cc1 (stereo not drawn)	-28.6
CCN(Cc1cc2cc(C)ccc2[nH]c1=O)C(=O)c1cccc([N+](=O)[O-])c1	-37.9
CCOC(=O)c1c(C)n(C)c2cc(Br)c(C(=O)OC)cc12	-11.1
CCN(c1cccc(C)c1)S(=O)(=O)c1nnc(NC(=O)c2ccco2)s1	3.8
Cc1ccc(C(=O)NCC(=O)OCCCn2c(=O)[nH]c3ccccc32)cc1	-14.8
CN(Cc1nc(-c2cccs2)no1)CC1COCCO1 (stereo not drawn)	1.17
C=CCNC(=S)N1CCN(c2ccccc2Cl)CC1	-6.87
COc1ccccc1NC(=O)CCCN1C(=O)C2CC=CCC2C1=O (stereo not drawn)	11.1
CC1CCc2c(C(=O)NCc3ccco3)csc2C1 (stereo not drawn)	-8.96
COc1ccccc1/C=C/C(=O)NCC(=O)N1CCC(N(C)C2CCCC2)CC1	-35
O=C(CSc1nnc(CNC(=O)c2ccco2)o1)Nc1ccc(OC(F)(F)F)cc1	-52.6
COc1ccc(N2CCN(CCCNC(=O)c3ccc(CS(=O)(=O)c4ccc(Cl)cc4)o3)CC2)cc1	-77.1
CC(C)(C)c1ccc(C(=O)NCCC(=O)N2CCCC2)cc1	16.4
O=C(NCc1cccc(C(F)(F)F)c1)c1ccc(=O)[nH]c1	22.5
O=S(=O)(Nc1nc2ccc(S(=O)(=O)N3CCCC3)cc2s1)c1ccc(F)cc1	-2.68

SMILES	hERG current change (%, negative = inhibition) at 10uM [%]
O=C(N/N=C/c1ccc(Cl)cc1Cl)c1cccc(F)c1	-10.5
COc1ccc(S(=O)(=O)Cc2ccc(C(=O)NCc3ccccc3)o2)cc1	-14.3
Cc1cc(C)n(-c2ccc(C(=O)N3CCC(CO)(Cc4ccccc4)CC3)cc2)n1	9.21
Cc1cccc(OCC(=O)Nc2nnc(-c3ccco3)s2)c1	-1.94
COc1ccc(-c2cc(N3C(=O)Nc4ccccc4N3O)n[nH]2)cc1OC	3.84
CCCCn1c(NCc2ccc(N(C)C)cc2)nc2ccccc21	-43.7
Cc1cccc(CCNC(=O)C2CCC(=O)N(Cc3ccc(Cl)cc3)C2)n1 (stereo not drawn)	5.05
C/C(=C\c1ccco1)CN1CCC(N2CCC(C(=O)N3CCOCC3)CC2)CC1	-78.9
COc1ccccc1N1CCN(CC(O)COc2ccc(C)cc2C)CC1.Cl (stereo not drawn)	-73.1
CCCCc1ccc(NC(=O)CSc2nnc(C)c(=O)n2N)cc1	-23.9
CC(C)C[C@H](NC(=O)c1[nH]cnc1C(=O)N[C@@H](C)c1ccccc1)C(=O)OC(C)(C)C	12.5
CN(C)Cc1nc2ccccc2c(=O)n1CC(=O)Nc1cccc(S(=O)(=O)N2CCOCC2)c1	-14.4
Cc1oc(-c2ccccc2)nc1CN1C(=O)C(C)N=C(c2ccccc2F)c2cc(Cl)ccc21 (stereo not drawn)	-5.78
O=C(NCCc1ccccc1)C1CCC(Cn2c(=O)c3ccccc3n(Cc3cccnc3)c2=O)CC1 (stereo not drawn)	-37.3
O=C(Nc1ccc(Cl)c(Cl)c1)Nc1ccccn1	2.95
CNC(=O)c1c(I)c(C(=O)NCC(=O)Nc2c(I)c(C(=O)O)c(I)c(C(=O)NCCO)c2I)c(I)c(N(C)C(C)=O)c1I	6.45
Cc1ccc(NC(=O)C(c2ccccc2)N2CCN(CC(=O)N3CCOCC3)CC2)cc1Cl (stereo not drawn)	-67.4
O=S(=O)(Cc1ccccc1)N1CCN(C/C=C/c2ccccc2)CC1	-5.88
O=C(CN1C(=O)NC2(CCCC2)C1=O)N1CCN(c2cccc(C(F)(F)F)c2)CC1	-24.5

SMILES	hERG current change (%, negative = inhibition) at 10uM [%]
COc1ccc2oc(C(=O)OCC(=O)NC3CC3)c(C)c2c1	11
CN1CC(C(=O)c2ccccc2)C(c2ccccc2)C1 (stereo not drawn)	-5.47
CCCN1CCN(C(=S)Nc2ccc([N+](=O)[O-])cc2)CC1	-52.1
O=C(Nc1ccc(F)c(Cl)c1)C1CCCN(c2cnccn2)C1 (stereo not drawn)	-24.9
O=C1CCCCCC1C1(O)C(=O)Nc2ccccc21 (stereo not drawn)	-1.78
COc1ccc(NC2c3ncccc3C(=O)N2Cc2cccs2)cc1 (stereo not drawn)	-18.4
Cc1ccc(-c2nc(P(=O)(c3ccccc3)c3ccccc3)c(N3CCOCC3)o2)cc1	-38.3
Cc1ccccc1N1CCN(C2CCCN(C(=O)c3csc(C(C)C)n3)C2)CC1 (stereo not drawn)	-43
Nc1nc(N)nc(-c2cc(O)ccc2O)n1	10.3
Cc1ccc(C)c(C(=O)Nc2cc(C)nn2-c2nc(C)cc(C)n2)c1	3.98
Cl.O=C(c1ccco1)N1CCN(CCOc2ccc(F)cc2)CC1	-47.4
Cc1cccc(OC(C)C(=O)N(Cc2cccs2)C2CCS(=O)(=O)C2)c1C (stereo not drawn)	-14.8
CCC(Sc1nc2n[nH]c(C)c2c(=N)n1-c1cc(Cl)ccc1C)C(=O)N1CCOCC1 (stereo not drawn)	-0.58
COCCN=C1N[C@@H](c2ccc(Br)cc2)C(C(=O)OC)=C(C)N1Cc1ccccc1	-55.3
CSc1ncc(CN2CCN(CCC(C)C)C(CCO)C2)cn1 (stereo not drawn)	-1.45
N#Cc1ccsc1NC(=O)c1ccc(Cl)c([N+](=O)[O-])c1	21
C=CCN1CCN(C(=O)c2cc3c(s2)CCC(CC)C3)CC1 (stereo not drawn)	-57.3
OCc1cc(C(O)CNCCCCCCOCCCCc2ccccc2)ccc1O (stereo not drawn)	-57.9
CCN(CC)CCn1c2c(c(SCC(=O)Nc3ccc(C(C)C)cc3)nc1=O)CCCC2	-68.3
